Assay results taken from PubChem BioAssay (EPA / NIEHS).
Results filed as inconclusive are left out. The source made the active and inactive calls. The calls were made as follows: active = hit-call score of the fitted dose curve at least 0.9, where 1 is the maximum; inconclusive = response in the unintended direction; inactive = score below 0.9.

What follows are compounds tested against Estrogen receptor (Homo sapiens) + Estrogen receptor beta (Homo sapiens) (UniProt P03372+Q92731) (assay: OT_ER_ERaERb_0480: Odyssey Thera (OT) 8-hour HEK293T Protein-Complementation Assay for Estrogen Receptor-alpha/-beta Heterodimer (AID 2283352)).
Estrogen receptor (Homo sapiens) + Estrogen receptor beta (Homo sapiens), sequence (P03372 whole entry, looked up, the tested form may be a part): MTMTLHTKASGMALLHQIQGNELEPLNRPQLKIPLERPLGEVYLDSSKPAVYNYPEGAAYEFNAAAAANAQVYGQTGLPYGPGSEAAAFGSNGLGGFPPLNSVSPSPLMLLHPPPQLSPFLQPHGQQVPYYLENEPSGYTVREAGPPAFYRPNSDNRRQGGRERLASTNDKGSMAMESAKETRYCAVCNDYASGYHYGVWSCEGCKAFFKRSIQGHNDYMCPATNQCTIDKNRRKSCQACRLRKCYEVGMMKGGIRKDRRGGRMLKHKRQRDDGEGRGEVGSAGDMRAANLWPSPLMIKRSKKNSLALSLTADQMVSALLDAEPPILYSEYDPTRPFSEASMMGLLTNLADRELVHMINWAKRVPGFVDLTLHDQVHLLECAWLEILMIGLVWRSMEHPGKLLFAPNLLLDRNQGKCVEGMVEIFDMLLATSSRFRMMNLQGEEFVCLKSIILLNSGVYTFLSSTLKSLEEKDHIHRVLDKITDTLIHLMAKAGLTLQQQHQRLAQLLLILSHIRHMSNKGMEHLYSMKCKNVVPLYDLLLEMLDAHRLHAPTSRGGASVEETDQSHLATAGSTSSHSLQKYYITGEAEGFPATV
Estrogen receptor (Homo sapiens) + Estrogen receptor beta (Homo sapiens), sequence (Q92731 whole entry, looked up, the tested form may be a part): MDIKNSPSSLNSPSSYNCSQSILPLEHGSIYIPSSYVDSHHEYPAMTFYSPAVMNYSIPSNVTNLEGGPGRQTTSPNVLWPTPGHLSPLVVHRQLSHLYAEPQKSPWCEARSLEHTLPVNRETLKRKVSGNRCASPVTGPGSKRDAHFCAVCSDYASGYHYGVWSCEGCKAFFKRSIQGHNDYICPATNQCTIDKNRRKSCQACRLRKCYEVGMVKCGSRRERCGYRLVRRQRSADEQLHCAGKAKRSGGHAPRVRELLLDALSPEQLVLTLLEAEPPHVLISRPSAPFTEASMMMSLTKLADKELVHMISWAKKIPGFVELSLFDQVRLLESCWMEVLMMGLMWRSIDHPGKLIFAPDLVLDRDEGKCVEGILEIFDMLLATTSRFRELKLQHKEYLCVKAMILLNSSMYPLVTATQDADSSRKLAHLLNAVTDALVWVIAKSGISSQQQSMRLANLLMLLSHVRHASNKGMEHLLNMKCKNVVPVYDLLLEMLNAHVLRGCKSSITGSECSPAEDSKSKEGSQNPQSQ
Procedure: OT_ER_ERaERb_0480 is a cell-based assay that uses HEK293T, a human kidney cell line, with measurements taken at 8 hours after chemical dosing in a 384-well plate.OT_ER_ERaERb_0480 is one of one assay component(s) measured or calculated from the OT_ER_ERaERb_0480 assay. It is designed to make measurements of protein fragment complementation, a form of binding reporter, as detected with fluorescence intensity signals by Protein-fragment Complementation technology.Data from the assay component OT_ER_ERaERb_0480 was analyzed into 1 assay endpoint. This assay endpoint, OT_ER_ERaERb_0480, was analyzed in the positive analysis fitting direction relative to DMSO as the negative control and baseline of activity. Using a type of binding reporter, measures of receptor for gain-of-signal activity can be used to understand the binding at the pathway-level as they relate to the gene ESR1 and ESR2. Furthermore, this assay endpoint can be referred to as a primary readout, because the performed assay has only produced 1 assay endpoint. To generalize the intended target to other relatable targets, this assay endpoint is annotated to the nuclear receptor intended target family, where the subfamily is steroidal.
Protein-fragment complementation assay, or PCA, is a method for the identification and quantification of protein-protein interactions. In the PCA, the proteins of interest ("bait" and "prey") are each covalently linked to fragments of a third protein (e.g. DHFR, which acts as a "reporter"). Interaction between the bait and the prey proteins brings the fragments of the reporter protein in close proximity to allow them to form a functional reporter protein whose activity can be measured. […] Fluorescent signal in the basal state of the assay is very low and is primarily punctuate and cytoplasmic. Modulation of this assay is quantified as an increase in mean fluorescence intensity in the nucleus (for agonists) or in the nucleus and cytoplasm (antagonists) relative to vehicle controls, and can be quantified on a high content imaging device or a laser scanning cytometer. The latter instrument is favored for this assay because of the rapid mode of data acquisition, the ability to acquire data from the entire cell population in a well (as opposed to a fraction of the well on the high content devices) and the larger dynamic range typically achieved with this instrument. To assess sensitivity of the ER alpha/ER beta LBD assay to ligand, cells were treated with the ER agonist 17- beta-estradiol (E2) in 10-point concentration- response format for 8 hours and monitored response on a laser scanning plate cytometer (Acumen eX3; TTP Lab Tech).

| SMILES | outcome | AC50 |
| --- | --- | --- |
| OCc1ccco1 | inactive | – |
| CC(C)(c1ccc(OCC2CO2)cc1)c1ccc(OCC2CO2)cc1 (stereo not drawn) | inactive | – |
| C=C(C)C(=O)[O][Sn]([CH2]CCC)([CH2]CCC)[CH2]CCC | inactive | – |
| CCOP(=S)(OCC)Oc1nc(Cl)c(Cl)cc1Cl | – | 50 µM (active) |
| CC1(C)Cc2cccc(O)c2O1 | inactive | – |
| Clc1ccc(C2(Cn3cncn3)CC(Br)CO2)c(Cl)c1 (stereo not drawn) | inactive | – |
| Cc1ccccc1C(=O)Nc1cccc(OC(C)C)c1 | inactive | – |
| [O-][Cl+2]([O-])O | inactive | – |
| Fc1ccc(C2(Cn3cncn3)OC2c2ccccc2Cl)cc1 (stereo not drawn) | – | 12.7 µM (active) |
| CC(C)c1cccc(C(C)C)c1O | inactive | – |
| N#CN=C(N)N | inactive | – |
| O=S(=O)(c1ccc(Cl)cc1)c1ccc(Cl)cc1 | inactive | – |
| CCC(=O)C(CC(C)N(C)C)(c1ccccc1)c1ccccc1 (stereo not drawn) | inactive | – |
| COP(=S)(OC)Oc1ccc(Sc2ccc(OP(=S)(OC)OC)cc2)cc1 | inactive | – |
| COc1cc(OC)nc(NC(=O)NS(=O)(=O)c2ncccc2C(=O)N(C)C)n1 | inactive | – |
| O=[N+]([O-])c1ccc(O)c([N+](=O)[O-])c1 | inactive | – |
| C[C@H]1CCCC(=O)CCC/C=C/c2cc(O)cc(O)c2C(=O)O1 | – | 0.0558 µM (active) |
| C=C(C)C#N | inactive | – |
| Cn1sc(Cl)cc1=O | inactive | – |
| COC(=O)c1sccc1S(=O)(=O)NC(=O)Nc1nc(C)nc(OC)n1 | inactive | – |
| CC(C)(c1ccccc1)c1ccc(O)c(C(C)(C)c2ccccc2)c1 | inactive | – |
| C=CC#N | inactive | – |
| CNC(=O)O/N=C/C(C)(C)S(C)=O (stereo not drawn) | inactive | – |
| CCOP(=S)(OCC)SCSP(=S)(OCC)OCC | – | 10.7 µM (active) |
| Cc1ccc2ccccc2c1C | inactive | – |
| CC(C#N)CCC#N (stereo not drawn) | inactive | – |
| Cc1ccc(N)cc1Cl | inactive | – |
| C=CC(=O)OCCCCCC(C)C | inactive | – |
